# HCMV antiviral – inhibitors of human cytomegalovirus; HFF cells, HCMV-luciferase reporter, 72 h; active compounds read low; 410,000 tested, 4.5% active; AID 1259415; activity change, negative = inhibition, % at 57.5 µM; in the data active = activity change below about -60%; inconclusive = no clear call, values can overlap the other calls; inactive = above about -39%
#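 Cell-based, HFFs, 1000 cells/well, 16 h 37C; cpds in DMSO + HCMV-luc, MOI 1 PFU/cell; 72 h 37C; OneGlo luminescence after 5 min RT; norm. to buffer vs Salinomycin 10uM.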
# FMDV antiviral – antivirals against foot and mouth disease virus. Potency, µM (doses to about 57.9 µM), for the others: top-dose activity change, negative = inhibition, most hits filed as inhibitors. AID 1159524. FMDV antiviral cell-based qHTS. 410,000 tested, 1.2% active; calls by dose curve; tested in HEK293T cells; note: read-out not given here; potency is the fitted concentration of half-maximal effect; nearly all actives have a fitted effect of over 45% in size
# HCV inh – inhibitors of hepatitis C virus infection; 340,000 tested, 3.4% active; Huh7.5.1 HCVcc-Cre infection, luciferase reporter, 44 h; Potency, µM (titrated, usually from 41.8 µM), without a hit: at the top dose activity change, negative = inhibition, most hits filed as inhibitors; active = well fitted inhibition curve with a large enough effect; inconclusive = small, poorly fitted or top-dose-only effect, or another doubt; inactive = no such curve, though single readings can be large or run the other way; note: potency is the fitted concentration of half-maximal effect
#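 Cells (1,000/well) were plated 4 h before compound, then infected with HCVcc-Cre virus (~0.5 moi). After 44 h further culture, infection was read as luciferase luminescence following a 15 min substrate incubation at room temperature.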
# Vaccinia mCherry – vaccinia inhibition (mCherry reporter). Potency, µM (series often up to 36.5 µM), for inactives: at the highest dose activity change, negative = inhibition, most hits filed as inhibitors. AID 720579. Vaccinia virus mCherry reporter infection, fluorescence. 310,000 tested, 0.63% active; calls by dose curve; tested in A549 cells; note: potency is the fitted concentration of half-maximal effect; nearly all actives have a fitted effect of over 35% in size
# Vaccinia Venus – inhibitors of vaccinia virus (Venus reporter). Vaccinia virus Venus reporter expression, fluorescence. 330,000 tested, 0.46% active. Potency, µM (highest dose often 36.5 µM), without a hit: top-dose activity change, negative = inhibition, actives largely listed as inhibitors; calls by dose curve; tested in A549 cells; note: potency is the fitted concentration of half-maximal effect; nearly all actives have a fitted effect of over 30% in size
# * = called active by the depositor; i = inactive; u = inconclusive; x = not tested or not shown; [ ] = dose if it differs, or a comment. This is a sample that favours compounds with a hit; in the whole collection about 7.3% have one here. % is set by controls: 0 for no effect and ±100 for the full control effect.
SMILES,HCMV antiviral,FMDV antiviral,HCV inh,Vaccinia mCherry,Vaccinia Venus
O=C(CCC(=O)OCC(=O)c1ccc(Cl)cc1)NC1CCCCC1,-105*,10%,4%,x,x
OC1(c2cccnc2)CCN(Cc2ccc3c(c2)CN(Cc2ccc4nsnc4c2)CCO3)CC1,x,u,x,-25%,-21%
O=C(CCn1cnc2ccccc2c1=O)Nc1cccc(Cl)c1,1,5%,4%,x,x
S=C(Nc1ccc(Oc2ccccc2)cc1)NC1CCCC1,-33,66%,-1%,i,-12%
Fc1ccccc1N1CCN(c2ncnc3c2nc2n3CCCCC2)CC1,7,u,x,-13%,-12%
Cc1nc2ccc(NS(=O)(=O)c3c(C)c(C)cc(C)c3C)cc2s1,-61*,11%,16µM*,u,u
COc1cc(OC)c(C(=O)Nc2cccnc2)cc1OC,33,1%,-15%,i,-12%
CCCCC[n+]1cccc2c3ccccc3ccc21,-95*,u,u,x,x
Cc1cc(C)n(Cc2ccc(NC(=O)c3ccc(COc4ccccc4Br)cc3)cc2)n1,-90*,13µM*,4µM*,x,x
Cc1ccc(S(=O)(=O)N2CCC([C@H](C#N)c3ccccc3)CC2)cc1,-12,x,x,x,x
C/C(=N\NC(=O)c1ccccc1Cl)c1ccccn1,-97*,30%,u,u,u
Cc1cc([N+](=O)[O-])c2ccccc2[n+]1[O-],x,u,11µM*,x,x
Cc1ccc(S(=O)(=O)Nc2ccc(S(=O)(=O)N3CCOCC3)cc2)cc1[N+](=O)[O-],-10,34%,-1%,6%,-4%
COc1cc(CNC(=O)c2ccc3c(c2)c(C)c(C)n3Cc2cccc(C)c2)cc(OC)c1OC,-87*,0%,x,-25%,-4%
O=C(NC1CCCc2c1cnn2-c1ccccc1F)c1ccncc1 (configuration not stated),-84*,u,x,u,-29%
Cc1ccc([N+](=O)[O-])c(C(=O)Nc2cccnc2Cl)c1,-15,-1%,23%,i,-13%
COc1ccc(Nc2cc3c(cn2)nc(-c2ccc(OC)c(OC)c2)n3C)cn1,21,x,x,x,x
O=C(CN1Cc2ccccc2OC(c2ccccc2)C1)NCc1cccnc1 (configuration not stated),x,54%,x,-11%,-5%
Cc1ccccc1-c1nccc(NCCN2CCOCC2)n1,x,8%,x,x,x
Cc1nc(N2CCCCC2)sc1C(=O)c1ccc(SCCO)c([N+](=O)[O-])c1,u,32µM*,1.1µM*,u,-23%
COc1ccc(/C=N/Nc2nnc(C)n2N)cc1OC,-61*,5%,22%,u,u
O=C(c1cn(-c2ccccc2)nc1-c1cccc(Br)c1)N1CCOCC1,-63*,4%,u,-4%,-13%
CCOc1cccc(-c2c(C(=O)N/N=C(\C)c3ccccn3)nnn2-c2nonc2N)c1,-69*,-9%,11µM*,x,x
C=CCOc1ccccc1CNCCc1ccc(S(N)(=O)=O)cc1,10,-18%,7%,i,0%
Cc1ccc(OCc2cc(C(=O)N(C)CC3CCOCC3)no2)cc1C,58,25%,-20%,x,x
SMILES,HCMV antiviral,FMDV antiviral,HCV inh,Vaccinia mCherry,Vaccinia Venus
CCOc1ccc(C(=O)Nc2cc(-c3cn4cccnc4n3)ccc2C)cc1OCC,u,-5%,x,-14%,-3%
Cn1c2ccccc2c(=O)c2ccc(C#CC3(O)CCCCC3)cc21,u,-52%,10µM*,i,-26%
C[C@H]1[C@@H](NS(=O)(=O)c2ccc(Cl)cc2)CC[C@@]23CCCN2C(=O)CCC[C@@H]13,23,x,x,x,x
COc1ccc(CCNc2ccc(C(CC(N)=O)NC(=O)c3ccc(Br)cc3)cc2[N+](=O)[O-])cc1 (configuration not stated),-72*,-25%,7%,-19%,13µM*
CCOc1cc(C)c(S(=O)(=O)Nc2ccc3cn[nH]c3c2)cc1C,x,x,10µM*,-27%,u
O=C(CCN1C(=O)c2ccccc2Sc2ncccc21)Nc1ccc(F)cc1,12,8%,x,-16%,-11%
CCOC(=O)C1=C(C)N(c2ccc(OC)cc2)C(=O)/C1=C\c1cccs1,-62*,u,13µM*,x,x
CCN(CC)c1ccc2cc(-c3nc4ccccc4n3C)c(=O)oc2c1,-79*,41%,u,u,u
O=C(Nc1ccc(-c2nc3ccccc3[nH]2)cc1)c1ccco1,x,x,u,3%,-7%
Cn1c(N)c(C(C[N+](=O)[O-])c2c(F)cccc2Cl)c(=O)n(C)c1=O (configuration not stated),u,-14%,-9%,-15%,u
COc1cc(OC)c(NC(=O)CSc2nc3ccncc3[nH]2)cc1Cl,-11,u,x,-6%,u
CCOc1ccc(N2C(=O)CNC2=S)cc1,-22,-3%,8%,15%,15%
CC1=Nc2cc(C(=O)NC3CCCCC3)ccc2Sc2ccc(Cl)cc21,-87*,-20%,x,-27%[7.34 µM],-23%[7.34 µM]
Cc1cccnc1Nc1nc(-c2ccccn2)cs1,-106*,-43%,u,2.5µM*,3.2µM*
CCC(CC)C(=O)N(C)c1c(C)nc2c(OCCOc3ccc(F)cc3)cccn12,-92*,u,x,-3%,-21%

# Bioassay records as filed in PubChem BioAssay.
